Laboratory results: the supplement of paper PMC3484114
± gives the standard deviation.

These compounds were tested on OVCAR-3-derived ovarian cancer stem-like cells (spheroids) (assay: cell growth relative to untreated control; higher = more growth (less inhibition)). Settings: 2.29 µM; 96 h.
In short: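 Percent growth was calculated against untreated wells once blanks were subtracted and Grubbs outliers removed. The cells were OVCAR-3 spheroid-derived stem-like cells, trypsinized and plated at 50,000 cells/mL in stem cell medium on ultra-low attachment 96-well plates for a 24 h preincubation. They were then exposed to compounds at 2.29 uM for 96 h at 37°C, 5% CO2, in 4 replicate wells, and viability was measured by TOX8 resazurin fluorescence (ex 560/em 590 nm) after 4 h.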
In the case of `Cc1ccc(NC(=O)/C=C/c2ccccc2)c(C)c1`, the cell growth is reported as 77.2 ± 16%. Compound `CCOC(=O)NC(Nc1ccc(F)cc1)(C(=O)OCC)C(F)(F)F` (stereo not given) has a cell growth of 199 ± 130%. `Nc1nc2c(ncn2[C@@H]2O[C@H](CO)[C@@H](O)[C@H]2O)c(=O)[nH]1` was tested, and the cell growth was 107 ± 11%. `NC(=O)c1csc(C2OC(CO)C(O)C2O)n1` (stereo not given) was tested, and the cell growth was 90.6 ± 11%. In the case of `Oc1cc2c3c(c1)c1cc4c(cc1c[n+]3CC2)OCO4`, the cell growth is reported as 97.7 ± 13%. With `CCOc1ccccc1NC(=O)CC1Sc2ccccc2NC1=O` (stereo not given) the cell growth was 70.6 ± 14%. `CCN(CC)CCCC(C)NC(=O)c1ccc2c(c1)C(=O)c1ccccc1C2=O` (stereo not given) gave a cell growth of 35.6 ± 15%. For `Cc1nc(N)nc(N)c1-c1ccc(Cl)c(Cl)c1`, the cell growth was 102 ± 13%. Work on `CC[n+]1c(-c2ccccc2)c2cc(N)ccc2c2ccc(N)cc21` yielded a cell growth of 15 ± 9.7%. With `O=C1/C(=C\c2ccc(Cl)c(Cl)c2)CN(C(=O)CCN2CCOCC2)C/C1=C\c1ccc(Cl)c(Cl)c1` the cell growth was 63.5 ± 9.5%. `C=C(C)[C@@H]1CC[C@]2(CO)CC[C@]3(C)[C@H](CC[C@@H]4[C@@]5(C)CC[C@H](O)C(C)(C)[C@@H]5CC[C@]43C)[C@@H]12` gave a cell growth of 90 ± 24%. Compound `C/C(=N\NC(=S)N1CCN(C2CCCCCC2)CC1)c1ccccn1` has a cell growth of 14.7 ± 7.5%. `O=C1/C(=C/c2cccs2)Oc2ccccc21` showed a cell growth of 94 ± 12%. With `CC(=O)c1sc2c(c1OC(=O)c1ccc(Cl)cc1Cl)c(=O)n(-c1ccccc1)c(=S)n2-c1ccccc1` the cell growth was 94.1 ± 24%. For `Nc1ncnc2c1nnn2[C@@H]1O[C@H](CO)[C@@H](O)[C@H]1O`, the cell growth was 23.1 ± 4.4%. `O=C(CC1(O)C(=O)Nc2c(Cl)cc(Cl)cc21)c1cccc([N+](=O)[O-])c1` (stereo not given) gave a cell growth of 88.1 ± 30%. For `Cc1ccccc1NC(=O)C(=O)C(c1cnc2ccc([N+](=O)[O-])cc2n1)[N+](=O)[O-]` (stereo not given), the cell growth was 112 ± 25%. `Cc1ccc(NC(=O)c2cccc([N+](=O)[O-])c2O)c(C)c1` was tested, and the cell growth was 110 ± 19%. Compound `COc1cc2c(c(OC)c1OC)-c1c(cc3c(c1OC)OCO3)CC(C)C(C)(O)C2OC(=O)c1ccccc1` (stereo not given) has a cell growth of 130 ± 29%. With `COC(=O)[C@@]12OC[C@]34[C@H]([C@@H](O)[C@@H]1O)[C@@]1(C)CC(=O)C(O)=C(C)[C@@H]1C[C@H]3OC(=O)[C@H](OC(=O)C=C(C)C)[C@@H]24` the cell growth was 18.5 ± 3.1%. With `CCN(CC)CCOC(=O)Cc1cccc2c(=O)cc(-c3ccccc3)oc12` the cell growth was 91.6 ± 23%. In the case of `CC1(C)N=C(N)N=C(N)N1c1ccc(CCCCc2ccc(Cl)cc2Cl)cc1`, the cell growth is reported as 51.5 ± 9.2%. Compound `CC1(c2cccc3ccccc23)OC(=O)c2ccccc21` (stereo not given) has a cell growth of 116 ± 29%. Work on `O=C1C2=Nc3ccccc3C(O)N2c2ccccc21` (stereo not given) yielded a cell growth of 91 ± 12%. `COc1c2c(c(OC)c3c1c(=O)c1ccccc1n3C)OCO2` was tested, and the cell growth was 97.8 ± 12%. With `C(=N\NC1=NCCN1)/c1c2ccccc2c(/C=N/NC2=NCCN2)c2ccccc12` the cell growth was 21.4 ± 5.8%. `CCC(C#N)(c1ccccc1)N(CCc1ccccc1)C(=O)c1ccccc1` (stereo not given) was tested, and the cell growth was 129 ± 28%. `O=C1c2ccccc2C(=O)c2c(O)c(NCCNCCO)cc(O)c21` was tested, and the cell growth was 82.8 ± 24%. For `COc1cccc2c1C(=O)c1c(O)c3c(c(O)c1C2=O)C[C@@](O)(C(C)=O)C[C@@H]3O[C@@H]1C[C@@H](N(C)C)[C@@H](O)[C@@H](C)O1`, the cell growth was 26.5 ± 25%. For `Cc1cc(Cl)cc2c1NC(=O)C2(O)C(C(=O)c1ccccc1)c1ccccc1` (stereo not given), the cell growth was 94.9 ± 12%. With `O=C(Nc1ccc(Sc2ccc(N=Nc3c(O)c(S(=O)(=O)O)cc4cc(S(=O)(=O)O)ccc34)cc2)cc1)c1ccc(N=Nc2c(O)ccc3c(S(=O)(=O)O)cc(S(=O)(=O)O)cc23)cc1` the cell growth was 95.9 ± 9.6%. Compound `Nc1nc(-c2cccs2)cs1` has a cell growth of 57.1 ± 11%. Compound `Nc1ccccc1N` has a cell growth of 88.4 ± 25%. For `O=C1c2ccccc2C(=O)c2c(O)c(O)cc(O)c21`, the cell growth was 25.5 ± 6.6%. `O=Cc1cc([N+](=O)[O-])no1` was tested, and the cell growth was 115 ± 26%. For `CCN(CC)C(=S)S`, the cell growth was 61.6 ± 19%. `c1ccc(-c2cccc(-c3ccccn3)n2)nc1` gave a cell growth of 79.9 ± 17%. Work on `O=C1CCC(c2ccccc2)=NN1c1nc2ccccc2s1` yielded a cell growth of 39.3 ± 10%. In the case of `CCN(CC)CCOc1ccc(C(O)(Cc2ccc(OC)cc2)c2ccccc2)cc1` (stereo not given), the cell growth is reported as 118 ± 40%. `CCc1cccc(C(C)C)c1NC(=O)/C(=N\NC(N)=O)C(C(=O)OC)c1cnc2ccccc2n1` (stereo not given) was tested, and the cell growth was 71.4 ± 14%.
